BRCT inh green: BRCA1 BRCT-phosphoprotein interaction inhibition; Potency, µM (top dose mostly 76.9 µM), usual class: inhibitors; hit rate 0.05% among 75,000; BRCA1 BRCT-phosphopeptide binding, green fluorescence polarization
Target sequence (P38398 whole entry, looked up): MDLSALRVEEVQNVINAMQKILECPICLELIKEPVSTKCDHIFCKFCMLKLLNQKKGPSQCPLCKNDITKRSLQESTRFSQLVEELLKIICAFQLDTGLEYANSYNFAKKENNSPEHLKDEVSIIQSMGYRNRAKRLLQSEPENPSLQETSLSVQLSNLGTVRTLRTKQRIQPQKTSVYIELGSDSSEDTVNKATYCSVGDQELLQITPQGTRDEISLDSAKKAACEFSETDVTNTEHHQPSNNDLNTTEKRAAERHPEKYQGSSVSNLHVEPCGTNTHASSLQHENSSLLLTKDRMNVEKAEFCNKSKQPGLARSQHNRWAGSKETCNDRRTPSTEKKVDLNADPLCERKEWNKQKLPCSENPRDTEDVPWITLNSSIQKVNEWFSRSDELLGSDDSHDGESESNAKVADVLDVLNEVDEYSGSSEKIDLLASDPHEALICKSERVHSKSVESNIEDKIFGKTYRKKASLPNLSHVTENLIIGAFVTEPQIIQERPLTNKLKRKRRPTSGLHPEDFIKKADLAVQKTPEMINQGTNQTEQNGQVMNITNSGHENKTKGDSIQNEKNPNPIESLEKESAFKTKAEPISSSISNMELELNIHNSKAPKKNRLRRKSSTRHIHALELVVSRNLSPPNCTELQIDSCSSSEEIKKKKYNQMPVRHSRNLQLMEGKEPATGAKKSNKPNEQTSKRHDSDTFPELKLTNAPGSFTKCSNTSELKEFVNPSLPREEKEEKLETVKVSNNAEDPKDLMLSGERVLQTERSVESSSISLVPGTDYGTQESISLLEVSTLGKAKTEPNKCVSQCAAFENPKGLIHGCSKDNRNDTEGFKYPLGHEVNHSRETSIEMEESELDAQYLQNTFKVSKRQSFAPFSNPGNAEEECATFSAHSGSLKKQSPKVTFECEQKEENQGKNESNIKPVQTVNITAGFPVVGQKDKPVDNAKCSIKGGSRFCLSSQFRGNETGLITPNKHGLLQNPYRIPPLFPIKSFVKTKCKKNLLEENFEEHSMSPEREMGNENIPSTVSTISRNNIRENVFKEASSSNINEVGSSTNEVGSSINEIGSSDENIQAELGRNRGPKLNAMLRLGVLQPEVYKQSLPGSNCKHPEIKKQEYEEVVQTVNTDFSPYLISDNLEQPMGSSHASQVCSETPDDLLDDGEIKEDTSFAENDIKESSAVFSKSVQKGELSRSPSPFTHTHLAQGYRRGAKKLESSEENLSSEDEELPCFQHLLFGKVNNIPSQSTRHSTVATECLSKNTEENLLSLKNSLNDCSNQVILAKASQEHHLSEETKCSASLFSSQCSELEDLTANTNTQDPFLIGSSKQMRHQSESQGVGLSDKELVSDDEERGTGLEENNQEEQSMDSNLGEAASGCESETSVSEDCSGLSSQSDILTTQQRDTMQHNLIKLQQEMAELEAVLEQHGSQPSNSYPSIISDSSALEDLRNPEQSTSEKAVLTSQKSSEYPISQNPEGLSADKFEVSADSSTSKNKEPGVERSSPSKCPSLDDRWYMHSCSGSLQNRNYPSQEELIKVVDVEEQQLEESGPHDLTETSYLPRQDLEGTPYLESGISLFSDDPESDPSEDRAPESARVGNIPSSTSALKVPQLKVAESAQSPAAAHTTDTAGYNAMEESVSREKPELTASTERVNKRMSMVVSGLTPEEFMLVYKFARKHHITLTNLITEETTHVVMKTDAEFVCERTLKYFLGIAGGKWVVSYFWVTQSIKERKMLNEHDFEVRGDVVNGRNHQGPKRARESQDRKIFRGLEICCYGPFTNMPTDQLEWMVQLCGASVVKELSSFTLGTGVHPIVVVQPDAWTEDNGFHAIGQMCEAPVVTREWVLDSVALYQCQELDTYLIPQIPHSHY
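Compounds were incubated for 12 min at room temperature with a complex of 100 nM fluorescein-tagged pBACH1 decapeptide and 250 nM His-tagged BRCT protein. Buffer was phosphate pH 7.3 with EDTA, DTT and Tween 20. Disruption of binding lowers the polarization signal.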
USP2a inh: inhibitors of human ubiquitin-specific protease USP2a; USP2a enzymatic assay, qHTS inhibition; AID 927; hit rate 0.1% among 60,000; O75604; Potency, µM (titrated, usually from 38.3 µM), usual class: inhibitors; note: nearly all actives have a fitted effect of over 60% in size
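Inhibition is measured in a cell-free coupled assay with 20 nM USP2 core, 20 nM Ub-PLA2 and 20 uM NBD C6-HPC, 2.5 h incubation. Activity normalized to NEM control.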
ERK AVP block: vasopressin-driven ERK pathway inhibition; hit rate 0.99% among 72,000; HEK293-V1b, vasopressin-stimulated pERK AlphaScreen; Potency, µM (titrated, usually from 57.5 µM), most hits filed as inhibitors; note: nearly all actives have a fitted effect of over 55% in size
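qHTS, compounds titrated on V1b-expressing HEK293 cells. Preincubation 30 min at 37C, vasopressin 25 nM for 5 min, lysis 10 min, bead incubation 5 hr at room temperature.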
BRCT PPI red: BRCT-phosphoprotein interaction inhibition (red fluorophore) | hit rate 0.03% among 75,000 | P38398 | Potency, µM (doses to about 76.9 µM), most hits filed as inhibitors | AID 892 | BRCT-phosphopeptide binding, red fluorescence polarization
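Fluorescence polarization: 100 nM His-tagged BRCA1 BRCT with 100 nM TAMRA-labelled phospho-BACH1 decapeptide, phosphate buffer pH 7.3 with 150 mM NaCl, DTT, 0.01% Tween 20; 12 min RT. Binding inhibition seen as FP decrease.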
DNA Pol III inh: inhibitors of bacterial DNA polymerase III holoenzyme; reconstituted DNA polymerase III holoenzyme replication, biochemical; Potency, µM (top dose mostly 57.1 µM); hit rate 0.25% among 71,000; AID 603
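Reconstituted *E. coli* holoenzyme (0.35 nM Pol III, 1 nM beta, 154 nM SSB, 2 nM primase) was preincubated with compound for 15 min at RT. Synthesis on 1.4 nM ssM13Gori ran 35 min, then was stopped with PicoGreen/EDTA and read as dsDNA fluorescence.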
TsaE inh: YjeE (TsaE) inhibition, E. coli | P0AF67 | purified YjeE enzyme, qHTS inhibition assay | Potency, µM | hit rate 0.05% among 71,000
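Purified YjeE (10 uM) with BODIPY Texas Red-labeled ADP probe (2 uM); compounds pin-transferred, 15 min at room temperature. Binding inhibition read as decreased fluorescence polarization; ADP titration as control.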
Each line names hits and unclear results; the compound was inactive in the other large screens; ! = repeats disagree. Sampled rows, rich in hits. Any-hit rate of the full collection: about 1.3%. Calls come from the whole dose curve; as a rule, active = well fitted curve in the direction sought with a large enough effect; inconclusive = small, poorly fitted or top-dose-only effect, or another doubt; inactive = no such curve, though single readings can be large; an effect the other way counts as inactive or inconclusive.

CN1C[C@@H](CS(=O)(=O)N(C)C)C[C@H]2c3cccc4c3c(cn4C)C[C@@H]21	none
COC(=O)c1ccccc1-n1c(C)nc2ccccc2c1=O	none
C[C@H]1CC[C@@H]2[C@@H](C)C(=O)O[C@H]3O[C@@]4(C)CC[C@@H]1[C@]32OO4	none (no result: BRCT inh green, USP2a inh, ERK AVP block, BRCT PPI red)
C[n+]1c2cc(N)ccc2cc2ccc(N)cc21	BRCT inh green 1.26µM (no result: DNA Pol III inh, TsaE inh)
C=CCN1CC[C@]23c4c5ccc(O)c4O[C@@H]2/C(=N/NC(=O)c2ccccc2)CC[C@@]3(O)[C@H]1C5	none
CC(=O)[O-].CC(=O)[O-].O.O.O.[Pb+2]	none (no result: USP2a inh)
CN(N=O)c1cc(O)ccc1O	BRCT inh green inconclusive, USP2a inh 15.8µM, BRCT PPI red 31.6µM, DNA Pol III inh 3.16µM, TsaE inh 100µM
COC(=O)C1=C(C)NC(C)=C(C(=O)OC)C1c1ccccc1[N+](=O)[O-]	ERK AVP block 25.1µM!, TsaE inh inconclusive
CCCN1CCc2cccc3c2[C@@H]1Cc1ccc(O)c(O)c1-3	none
COc1cc2c(cc1OC)[C@]13CCN4CC5=CCO[C@@H]6CC(=O)N2[C@@H]1[C@H]6[C@@H]5C[C@H]43	none (no result: BRCT inh green, USP2a inh, ERK AVP block, BRCT PPI red)
CCOC(=O)C1CCN(/C=C2/C(=O)NC(=O)N(Cc3ccco3)C2=O)CC1	DNA Pol III inh 7.94µM
COc1cccc2c1C(=O)c1c(O)c3c(c(O)c1C2=O)C[C@](O)(/C(C)=N\O)C[C@@H]3O[C@H]1C[C@H](N)[C@@H](O)[C@H](C)O1	BRCT PPI red inconclusive, DNA Pol III inh 1µM (no result: USP2a inh)
[Cd+2].[Cl-].[Cl-]	DNA Pol III inh 0.0631µM, TsaE inh inconclusive (no result: USP2a inh)
CCCCCC[C@H]1C(=O)O[C@@H](C)[C@H](NC(=O)c2cccc(NC=O)c2O)C(=O)O[C@@H](C)[C@@H]1OC(=O)CC(C)C	none (no result: BRCT inh green, USP2a inh, ERK AVP block, BRCT PPI red)
Cc1ccc(S(=O)(=O)N(C)CCCC(=O)N2CCN(c3ccccn3)CC2)cc1	ERK AVP block 25.1µM
C[C@@H]1O[C@@H](O[C@H]2C[C@@H](O)[C@]3(CO)[C@@H]4[C@@H](O)C[C@]5(C)[C@H]([C@@H]6COC(=O)C6)CC[C@@]5(O)[C@H]4CC[C@@]3(O)C2)[C@H](O)[C@H](O)[C@@H]1O	none
CCOC(=O)c1ccc(NC(=O)c2c(O)[nH]c(=O)[nH]c2=O)cc1	BRCT inh green 12.6µM
CCN1C[C@@]2(COC(=O)c3ccccc3N3C(=O)C[C@H](C)C3=O)CC[C@H](OC)[C@@]34[C@@H]5CC6[C@@H](OC)C[C@@](O)([C@H]5[C@H]6OC)C(O)([C@@H]13)[C@@H](OC)[C@H]24	none (no result: BRCT inh green, USP2a inh, ERK AVP block, BRCT PPI red)
CC(=O)Oc1c2c(c(CC=C(C)C)c3c1C(=O)C1=CC4CC5C(C)(C)OC(C/C=C(\C)C(=O)O)(C4=O)[C@]15O3)OC(C)(CCC=C(C)C)C=C2 (stereo partly specified)	ERK AVP block 6.31µM (no result: DNA Pol III inh, TsaE inh)
CCN1C[C@@]2(C)CC[C@H](O)[C@@]34[C@@H]5C[C@H]6[C@H](O)[C@@H]5[C@](O)(C[C@@H]6OC)[C@H](C[C@@H]23)[C@H]14	none (no result: BRCT inh green, USP2a inh, ERK AVP block, BRCT PPI red)
COP(=S)(OC)SCn1nnc2ccccc2c1=O	ERK AVP block 31.6µM, TsaE inh inconclusive
CCN1C(=O)/C(=C2\C=Cc3ccccc3N2CC)OC1=S	ERK AVP block 15.8µM
[Cl][In]([Cl])[Cl]	DNA Pol III inh 31.6µM, TsaE inh inconclusive (no result: USP2a inh)
CC(=O)N1C[C@@H]2C[C@H](C1)c1cccc(=O)n1C2	none (no result: BRCT inh green, USP2a inh, ERK AVP block, BRCT PPI red)
C=CC(=O)OCC(CO)(COC(=O)C=C)COC(=O)C=C	ERK AVP block 15.8µM (no result: USP2a inh)
C[C@@H]1O[C@H](O[C@H]2C[C@@H](O)[C@]3(CO)[C@H]4[C@H](O)C[C@]5(C)[C@@H](C6=CC(=O)OC6)CC[C@@]5(O)[C@H]4CC[C@]3(O)C2)[C@@H](O)[C@H](O)[C@H]1O	none (no result: BRCT inh green, USP2a inh, ERK AVP block, BRCT PPI red)
[Cl-].[Cl-].[Hg+2]	ERK AVP block 7.94µM, DNA Pol III inh 31.6µM (no result: USP2a inh)
C=C(C)[C@H]1[C@H]2OC(=O)[C@@H]1[C@]1(O)C[C@H]3O[C@]34C(=O)O[C@H]2[C@]14C	none (no result: BRCT inh green, USP2a inh, ERK AVP block, BRCT PPI red)
O=C(O)/C=C\c1ccc[c]([Sb](=[O])([OH])[OH])c1	DNA Pol III inh 0.2µM (no result: USP2a inh)
Cc1ccccc1[N+](=O)[O-]	none (no result: USP2a inh)
CCOC(=O)C1SC2(C(F)F)CC1(O)c1c(c(OC)c3occc3c1OC)O2 (stereo unspecified)	ERK AVP block 20µM
CN(C)C1C(=O)C(C(N)=O)=C(O)[C@@]2(O)C(=O)C3=C(O)c4c(O)ccc(Cl)c4[C@](C)(O)C3CC12 (stereo partly specified)	USP2a inh 10µM (no result: DNA Pol III inh, TsaE inh)
COc1ccc2c(c1O)-c1cccc3c1[C@H](C2)N(C)CC3	none
CCC(=NC1CCN(Cc2ccccc2)CC1)c1c(O)[nH]c(=O)[nH]c1=O	none

Screening data deposited in PubChem BioAssay by National Center for Advancing Translational Sciences (NCATS).
